Screens from PubChem BioAssay.
MCF10A rereplic: inducers of DNA re-replication in MCF 10A breast cells. MCF 10A DNA re-replication, Hoechst nuclear intensity, 48 h. Potency, µM (top dose mostly 46.1 µM), for the others: at the top dose activity, positive = re-replication, actives largely listed as activators. AID 624296. hit rate 2.9% among 350,000; further: % of control where 0% means no effect; nearly all actives have a fitted effect of over 50% in size
HT1080NT lethal: kills 2HG-producing HT-1080-NT fibrosarcoma cells; AID 686970; hit rate 1.6% among 360,000; Potency, µM (highest dose often 46.1 µM), for inactives: at the highest dose activity, negative = less viability, usual class: cytotoxic; HT-1080-NT fibrosarcoma viability, CellTiter-Glo ATP luminescence, 48 h;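 further: NT is the 2HG producing partner of a matched IDH1 knockdown line; 0% = DMSO-treated cells and -100% = media-only wells without cells; nearly all actives have a fitted effect of over 55% in size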
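750 cells/well, RPMI + 5% FBS; 2 h settle, compound pin-transfer, 48 h at 37 degrees C. CellTiter-Glo 10 min RT, luminescence. Normalized to DMSO and media-only wells.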
HT1080 IDH1KD tx: HT-1080 IDH1 knockdown cell toxicity (counter line); HT-1080 IDH1 knockdown viability, ATP luminescence, 48 h; Potency, µM (top dose mostly 46.1 µM), without a hit: at the top dose activity, negative = toxicity, actives largely listed as cytotoxic; hit rate 2% among 360,000; AID 686971;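 further: 0% = DMSO wells and -100% = cell-free medium wells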
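Assay cells: HT-1080 with IDH1 knockdown, 750 per well, RPMI/5% FBS. Exposure: 48 h at 37 °C following 2 h pre-incubation. Read: CellTiter-Glo luminescence; fitted concentration-response, curve class assigned.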
KB-3-1 cytotox: KB-3-1 parental cell cytotoxicity; KB-3-1 viability, CellTiter-Glo ATP luminescence, 72 h; Potency, µM (titrated, usually from 46.1 µM), actives largely listed as cytotoxic; hit rate 1.4% among 400,000; AID 1347075; further: on the % scale 0 is the no-effect control and ±100 the full control effect; nearly all actives have a fitted effect of over 60% in size
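Parental KB-3-1 viability, qHTS format: 72 h compound exposure, 37 °C; CellTiter-Glo; media-only wells and DMSO plates as controls; concentration-effect fits on corrected data.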
SW480 rereplic: DNA re-replication induction in SW480 cells; SW480 DNA re-replication, Hoechst DNA content imaging, 48 h; Potency, µM (doses to about 46.1 µM), for the others: at the top dose re-replication activation, usual class: activators; hit rate 1.8% among 340,000; AID 624297; further: % of control where 0% means no effect; nearly all actives have a fitted effect of over 55% in size
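First, 250 cells per well were seeded. Next, compound or vehicle (23 nL) was pinned in, plates sat 48 hr at 37 C. Finally Hoechst was added for 40 min before fluorescence scanning.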
KB-V1 MDR tox: KB-V1 MDR subline cytotoxicity. KB-V1 MDR cells viability, CellTiter-Glo, 72 h. Potency, µM (highest dose often 46.1 µM), most hits filed as cytotoxic. hit rate 3.4% among 400,000. AID 1347076; further: on the % scale 0 is the no-effect control and ±100 the full control effect; nearly all actives have a fitted effect of over 60% in size
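Readout: CellTiter-Glo luminescence, 10 min after addition. Cells: KB-V1 MDR subline, 72 h at 37 degrees C with compound. Analysis: corrected, normalized data fitted to concentration-effect curves.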
An asterisk follows results filed as active; i = inactive; u = inconclusive; x = no result shown; [ ] = another dose, or the depositor's remark. Hits are enriched below; roughly 8% of the tested compounds scored in any of these assays. The call rests on the fitted dose curve; in most records, active means well fitted curve in the direction sought with a large enough effect; inconclusive means small, poorly fitted or top-dose-only effect, or another doubt; inactive means no such curve, though single readings can be large; an effect the other way counts as inactive or inconclusive. Potency means the concentration at half of the fitted maximal effect.

SMILES | MCF10A rereplic | HT1080NT lethal | HT1080 IDH1KD tx | KB-3-1 cytotox | SW480 rereplic | KB-V1 MDR tox
CC1CCN(C(=O)c2ncn(C)c2C(=O)N2CCC(C)CC2)CC1 | 5.5% | 0.7% | 5.8% | i | -5.2% | i
CCOC(=O)[C@]12Cc3c(cc(OC)c(OC)c3OC)[C@H]1N(C)C(=O)c1cc(OC)ccc12 | x | 14.6µM* | u | 2.91µM* | x | 3.66µM*
Cc1ccccc1C1=NCC(=O)N(CC(=O)NCc2ccco2)c2sc3c(c21)CCCC3 | u | 0.0% | -18.9% | i | -2.3% | 18.4µM*
COc1cc(C(=O)N/N=C/c2ccc(OC(=O)N3CCOCC3)cc2)cc(OC)c1OC | 6.51µM* | u | 23.1µM* | i | 20.6µM* | u
CCOc1cc(CNCCc2c[nH]c3ccccc23)cc(Cl)c1OCC | 31.0% | u | u | u | u | u
C=C(CO)CC1CC(O)[C@]2(C)OC3CC4OC5C[C@]6(C)O[C@]7(C)CCC8OC9C[C@]%10(C)OC%11C(C)=CC(=O)OC%11CC%10OC9C[C@@H](C)C8OC7CC6O[C@]5(C)C/C=C\C4OC3CC2O1 (stereo partly specified) | -4.9% | 8.3% | 7.6% | u | -1.6% | u
CCOc1ccc(-c2cc(C)[n+](CCO)c(-c3ccc(OCC)cc3)c2)cc1 | 10.0% | u | u | i | u | i
CCOC(=O)[C@]12Cc3cc(C)ccc3[C@H]1N(C(C)C)C(=O)c1ccccc12 | x | 11.6µM* | 25.9µM* | 4.11µM* | x | i
Cc1nc2c(-c3ccccc3)c(C)nn2c(C)c1CCC(=O)N1CCC2(CC1)OCCO2 | 18.4% | 10.2% | 3.2% | i | -2.5% | 13µM*
Cc1ccc(NP(=O)(Oc2ccccc2F)Oc2ccccc2F)cc1C | u | -10.8% | -29.9% | i | u | u
Cc1cccc(NP(=O)(Oc2ccccc2F)Oc2ccccc2F)c1 | u | -23.9% | u | u | u | 18.4µM*
CC(=O)OC1CC[C@]2(C#N)[C@H]3CC[C@]4(C)[C@H](C5C=CC(=O)O5)CCC4(O)C3CCC2(O)C1 (stereo partly specified) | u | 25.9µM* | 14.6µM* | u | -12.2% | u
O=C(CC1CCCCC1)N1CCC(c2nc(-c3ccc(S(=O)(=O)N4CCCC4)cc3)no2)CC1 | u | 4.4% | 2.2% | i | u | 14.6µM*
C=C(C=O)CC1CC(O)[C@]2(C)OC3CC4OC5C[C@]6(C)O[C@]7(C)CCC8OC9C[C@]%10(C)OC%11C(C)=CC(=O)OC%11CC%10OC9C[C@@H](C)C8OC7CC6O[C@]5(C)CC5OC5C4OC3CC2O1 (stereo partly specified) | 4.61µM* | u | x | 11.6µM* | 5.8µM* | i
NCC(=O)c1ccc(Cl)c(Cl)c1 | x | x | x | u | x | i
CCOC(=O)[C@]12Cc3cc(C)ccc3[C@H]1N(Cc1ccccc1)C(=O)c1cc(F)c(F)cc12 | x | u | u | 3.26µM* | x | i
O=C(C1CC1)N1CCC(c2nc(-c3ccc(S(=O)(=O)N4CCCC4)cc3)no2)CC1 | 0.2% | -18.7% | u | i | -4.2% | u
CC(=O)NCC(N)C(=O)c1ccc(C)cc1 (stereo unspecified) | x | -2.5% | -2.3% | x | x | x
CC1=CC2/C=C(\C)CCC(O)C(O)/C=C/C(=O)C23C(=O)NC(CC(C)C)C3C1C (stereo unspecified) | u | 11.6µM* | 7.31µM* | 4.61µM* | 18.4µM* | u
COc1cc(/C=C/[N+](=O)[O-])ccc1O | u | u | u | u | u | i
CN(CCS(=O)(=O)c1ccc(Cl)cc1)Cc1cccnc1 | 20.6µM* | 4.7% | -21.5% | i | u | i
CCN(CC)c1ccc(/C=C/[N+](=O)[O-])cc1 | u | u | 16.4µM* | u | u | u
CN(Cc1ccc(OC(F)F)cc1)C(=O)c1ccccc1Sc1ccccc1C#N | u | -4.5% | -0.7% | i | -0.2% | u
C[N+](C)(C)CCCCCCCCCC[N+](C)(C)C | 9.5% | u | 14.4% | i | 10.3% | i
COc1ccc(-c2nn(-c3ccccc3)cc2C(=O)N2c3ccc(C)cc3C3CN(C)CCC32)cc1 (stereo unspecified) | u | x | 23.1µM* | i | 2.4% | i
SMILES | MCF10A rereplic | HT1080NT lethal | HT1080 IDH1KD tx | KB-3-1 cytotox | SW480 rereplic | KB-V1 MDR tox
COc1ccc(CNCCc2c[nH]c3ccccc23)c(OC)c1C | u | u | 25.9µM* | i | u | u
CCCCn1c(=O)c(C(=O)NCc2ccccc2OC)c(O)c2ccccc21 | 10.8% | 23.3% | 4.2% | 23.1µM* | 9.8% | u
OC(Cn1c2ccccc2c2ccccc21)C[n+]1cccc2ccccc21 (stereo unspecified) | -0.3% | -7.5%[9.24 µM] | 20µM* | u | 1.1% | i
COc1ccc(-c2nc(CN3C(=O)CN=C(c4ccccc4)c4ccccc43)c(C)o2)cc1OC | x | x | x | i | x | i
C=C(C)CSc1nnc([C@@H](N)Cc2c[nH]c3ccccc23)o1 | 4.4% | 13.0% | 1.8% | i | -0.7% | i
COc1ccc([C@@H]2COc3c(ccc4c3C=CC(C)(C)O4)C2)c(OC)c1 | -4.4% | 23.5% | 21.9% | i | 3.9% | i
Clc1ccc(OCC#CCN2CCOCC2)cc1 | -5.0% | 11.1% | 8.6% | i | -2.3% | u
COc1ccc(CC2NCC(O)C2OC(C)=O)cc1 (stereo unspecified) | u | 1.84µM* | 0.13µM* | 0.184µM* | 3.2% | 0.184µM*
CCN1CCN(Cc2cccnc2)CC1 | -0.2% | 17.8% | 19.6% | i | -1.2% | i
O[C@H]1[C@H]2[C@H](O)CCCN2C[C@H]1O | 3.8% | x | x | x | 0.4% | x
CCOC(=O)[C@]12Cc3c(cc(OC)c(OC)c3OC)[C@H]1N(C(C)C)C(=O)c1ccccc12 | x | u | 6.51µM* | 13µM* | x | 8.2µM*
COc1ccccc1OP(=O)(Nc1cccnc1)Oc1ccccc1OC | u | u | u | u | 0.4% | 9.2µM*
FC(F)(F)c1ccccc1CNCCc1c[nH]c2ccccc12 | 10.3µM* | -23.4% | -13.5% | i | u | i
C=CCN(C1=NCCN1)c1c(Cl)cccc1Cl | 0.0% | x | x | x | -1.0% | x
